Measured values published in PubChem BioAssay (NCATS).
Active and inactive are the calls of the source. No rule for the calls is given here.

What was measured:
[1] = Immunotoxin (HA22) sensitization/mitigation study. Vehicle arm (PBS) (AID 1159510)
[2] = Immunotoxin (SS1P) sensitization/mitigation study. Vehicle arm (DMEM) (AID 1159513)
Potency is read from the fitted curve at half-maximal effect.

| SMILES | Potency [1] | Potency [2] |
| --- | --- | --- |
| CC(C)[C@H](C(=O)Nc1ccc(C(=O)NO)cc1)c1ccccc1 | 41.8 nM (active) | 132 nM (active) |
| CC(C)CC(=O)Nc1n[nH]c2c1CN(C(=O)C1CCN(C)CC1)C2(C)C | 52.6 nM (active) | 264 nM (active) |
| COc1cc2nc(-c3ccc(N4CCN(C)CC4)cc3)nc(NCCN3CCOCC3)c2cc1OC | 2350 nM (active) | 18700 nM (active) |
| COc1cc2c(Oc3ccc(-c4cnc(Nc5ccc(F)cc5)n(C)c4=O)cc3F)ccnc2cc1OCCCN1CCOCC1 | 18700 nM (active) | 20900 nM (active) |
| CC(C)(C)OC(=O)Nc1ccc(-c2cc(C(=O)NCCCCCCC(=O)NO)no2)cc1 | 93.5 nM (active) | 1180 nM (active) |
| Cc1ccc(C(=O)Nc2ccc(CN3CCN(C)CC3)c(C(F)(F)F)c2)cc1C#Cc1cnc2cccnn12 | 1320 nM (active) | 6620 nM (active) |
| CCN1CCN(Cc2ccc(-c3cc4c(N[C@H](C)c5ccccc5)ncnc4[nH]3)cc2)CC1 | 16600 nM (active) | 23500 nM (active) |
| COc1c(C)cnc(Cn2cnc3c(Cl)nc(N)nc32)c1C | 18.7 nM (active) | 10.5 nM (active) |
| OCCn1cc(-c2cnc3nnn(Cc4ccc5ncccc5c4)c3n2)cn1 | inactive | inactive |
| C[C@@H]1CCN(C(=O)CC#N)C[C@@H]1N(C)c1ncnc2[nH]ccc12 | inactive | inactive |
| O=C(OCC#CCSc1nnc(-c2ccc3ccccc3c2)o1)c1cc2ccccc2s1 | inactive | inactive |
| Cn1c(=O)n(-c2ccc(C(C)(C)C#N)cc2)c2c3cc(-c4cnc5ccccc5c4)ccc3ncc21 | 3720 nM (active) | 33.2 nM (active) |
